Where “and” joins values, the source holds several entries; their conditions need not be identical. Equal entries are not always repeated. Non-standard residues stand in square brackets, D forms with d. Residues, ends and D or L forms follow the SMILES beside them. Nle = CCCC[C@H](N)C(=O)O
target: Casein kinase I isoform delta (Homo sapiens) (UniProt P48730); conditions: Compound concentration 20.0 uM
Sequence (P48730 whole entry, looked up, canonical isoform): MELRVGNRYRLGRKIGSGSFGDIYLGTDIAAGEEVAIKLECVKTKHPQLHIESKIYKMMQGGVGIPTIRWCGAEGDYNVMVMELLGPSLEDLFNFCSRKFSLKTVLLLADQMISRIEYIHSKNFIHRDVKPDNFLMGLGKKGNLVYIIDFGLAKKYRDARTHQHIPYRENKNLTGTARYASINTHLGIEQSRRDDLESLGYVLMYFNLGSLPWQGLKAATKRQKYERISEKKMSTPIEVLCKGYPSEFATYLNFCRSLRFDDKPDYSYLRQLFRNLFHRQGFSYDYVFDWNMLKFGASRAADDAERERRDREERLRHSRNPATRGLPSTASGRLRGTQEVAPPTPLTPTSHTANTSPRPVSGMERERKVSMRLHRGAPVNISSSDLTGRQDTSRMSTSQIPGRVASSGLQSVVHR

Q: How did the ΔTm turn out when CCn1c(=O)c(C)cn(Cc2nnc(-c3ccc(F)c(OC)c3F)s2)c1=O was run?
A: 0.22 °C

Q: With Cc1c(F)c(N)cc(C(=O)Nc2cc(-n3cc(C(=O)NCCCN4CCOCC4)nn3)ccc2N2CCN(C)CC2)c1Cl as the compound, how does the ΔTm read?
A: 0.04 °C

Q: For N[C@@H](CCCCNC(=O)OCc1ccc([N+](=O)[O-])cc1)C(=O)N1CCCC1, which ΔTm is on record?
A: -0.16 °C

Q: O=C(C1CC1)N1CC[C@@H](Cc2n[nH]c(=O)n2-c2ccc(-c3ccc4occc4c3)cc2)C1 was tested. Which ΔTm did it give?
A: 0.35 °C and -0.18 °C

Q: For CN(CCC(Oc1ccc(-c2ccccc2)cc1)c1ccc(F)cc1)CC(=O)O (stereo not given), which ΔTm is on record?
A: -0.12 °C

Q: O=C(Oc1cccc(F)c1OC(=O)c1cccc(O)c1)c1cccc(O)c1 was tested. Which ΔTm did it give?
A: 0.57 °C

Q: How did the ΔTm turn out when N=C(N)SCc1ccc(CN2C(=O)C(=O)c3cc(C(F)(F)F)ccc32)cc1 was run?
A: 0.19 °C

Q: For Cc1ccnc(NS(=O)(=O)c2ccc(NC(=O)Nc3ccc(S(=O)(=O)Nc4nccc(C)n4)cc3)cc2)n1, which ΔTm is on record?
A: -0.62 °C

Q: COCc1nc(C(F)(F)F)[nH]c1-c1cc(C(=O)N2CC(c3ccc(C#N)cc3)C2)c(C)cc1C was tested. Which ΔTm did it give?
A: -0.27 °C

Q: Cn1nc(C(C)(C)C)cc1C(=O)NC(Cc1cccc(Cl)c1)C(=O)NCC#N (stereo not given) was tested. Which ΔTm did it give?
A: 0.04 °C

Q: How did the ΔTm turn out when COc1cccc(OC)c1S(=O)(=O)Nc1noc2cc(Cn3cccn3)cc(OC)c12 was run?
A: -0.03 °C

Q: With CNC(=O)Cn1cc(-c2ccc3c(c2)[C@H](F)C[C@]32NC(=O)N(CC(=O)N(Cc3ccc(F)cc3)[C@@H](C)C(F)(F)F)C2=O)cn1 as the compound, how does the ΔTm read?
A: 0.73 °C

Q: With Cc1ccc([N+](=O)[O-])cc1S(=O)(=O)N(C)C as the compound, how does the ΔTm read?
A: -0.33 °C

Q: With Nc1ccc(-c2cccs2)cc1NC(=O)c1ccc(NC=O)cc1 as the compound, how does the ΔTm read?
A: -0.53 °C

Q: How did the ΔTm turn out when CCCN(CCC)c1ccc(C=O)cc1Br was run?
A: -0.24 °C

Q: O=C(O)c1cccc(-c2ccc(-c3cn(C(=O)N4CCCCC4Cc4ccccc4)nn3)cc2)c1 (stereo not given) was tested. Which ΔTm did it give?
A: -4.82 °C

Q: Which ΔTm does the source give for CC(=O)N[C@@H](CC(C)C)C(=O)N[C@@H](CCC(=O)O)C(=O)N[C@@H](Cc1cnc[nH]1)C(=O)N[C@H](C=O)CC(=O)O (Ac-LEHD-aldehyde) here?
A: 0.09 °C

Q: With Cc1cc(N2C[C@@H](C)N[C@@H](C)C2)ncc1-c1ccc(-c2nc3c(ccn3C)c(=O)[nH]2)cc1 as the compound, how does the ΔTm read?
A: 0.59 °C

Q: How did the ΔTm turn out when O=c1[nH]c(N2CCC3(CC2)CN(CCO)c2cc(F)cc(F)c23)nc2c1CCCC2 was run?
A: -0.13 °C

Q: Which ΔTm does the source give for COc1cc2c(cc1-c1c(C)noc1C)[nH]c1nc(C)nc(-c3ccnc4ccccc34)c12 here?
A: -0.15 °C

Q: With O=S(=O)(O)c1ccc2cc(/N=N/c3cc(S(=O)(=O)O)c4cccnc4c3O)ccc2c1 as the compound, how does the ΔTm read?
A: 0.85 °C

Q: With O=C(c1cc(Cc2n[nH]c(=O)c3ccccc23)ccc1F)N1CCN(C(=O)C2CC2)CC1 as the compound, how does the ΔTm read?
A: -0.42 °C

Q: For CS(=O)(=O)N1CCN(C(=O)c2cnc3ccc(F)cc3c2-c2ccc(C3(C#N)CC3)cc2)CC1, which ΔTm is on record?
A: 0.11 °C

Q: CN1CCN2c3c(cccc31)[C@@H]1CN(CCCC(=O)c3ccc(F)cc3)CC[C@@H]12 was tested. Which ΔTm did it give?
A: -0.14 °C

Q: How did the ΔTm turn out when CC(=O)N[C@@H](C)C(=O)N[C@@H](CCC(=O)O)C(=O)N[C@H](C(=O)N[C@@H](C=O)CC(=O)O)C(C)C was run?
A: 0.14 °C

Q: O=C(COc1ccc(-c2oc3cc(O)c(C(=O)O)cc3c2C#Cc2cccc(Cl)c2)cc1)NC1CC1 was tested. Which ΔTm did it give?
A: 0.15 °C

Q: How did the ΔTm turn out when Nc1ncnc2c1ncn2[C@@H]1O[C@H](C(=O)N2CCN(CC(=O)Nc3cccc4c3CNC4=O)CC2)[C@@H](O)[C@H]1O was run?
A: 0.22 °C

Q: For CCCCN(Cc1ccc(C(=O)NO)cc1)C(=O)Nc1ccccc1, which ΔTm is on record?
A: 0.26 °C

Q: OC[C@H]1O[C@@H](c2ccc(F)c(Cc3cc4ccccc4s3)c2)[C@H](O)[C@@H](O)[C@@H]1O was tested. Which ΔTm did it give?
A: -0.29 °C

Q: For COc1cc(-c2cn(C)c(=O)c3cnccc23)cc(OC)c1CN(C)CC(=O)NCCOCCOCCNc1cccc2c1C(=O)N(C1CCC(=O)NC1=O)C2=O (stereo not given), which ΔTm is on record?
A: 0.06 °C

Q: Which ΔTm does the source give for CCCC[C@@H](C=O)NC(=O)[C@H](CC(C)C)NC(=O)[C@H](CC(C)C)NC(C)=O (Ac-Leu-Leu-[Nle]-aldehyde) here?
A: 0.12 °C

Q: For Cc1cc(C)c(CNC(=O)c2cc(-c3ccc(N4CCN(C)CC4)nc3)cc3c2c(C)cn3C(C)C)c(=O)[nH]1, which ΔTm is on record?
A: 0.02 °C

Q: How did the ΔTm turn out when C=CC(=O)Nc1cccc(-c2c[nH]cc2CN(C)CCN)c1 was run?
A: -0.04 °C

Q: How did the ΔTm turn out when CC(=O)N[C@@H](Cc1ccc(O)cc1)C(=O)N[C@H](C(=O)N[C@@H](C)C(=O)N[C@@H](CC(=O)O)C(=O)COC(=O)c1c(C)cccc1C)C(C)C was run?
A: 0.17 °C

Q: Which ΔTm does the source give for CC(=Cc1cc(C)ccc1C=C(C)C(=O)NC(=N)N)C(=O)N=C(N)N here?
A: 0 °C

Q: Cc1cc(C(=O)N2CCN(C3CN(C(=O)c4ccc(-c5ccccc5)cc4)C3)CC2)no1 was tested. Which ΔTm did it give?
A: 0.33 °C

Q: CCC[C@H]1CNCc2c1[nH]c(=O)c(C#N)c2N1CCC2(CC1)CC2 was tested. Which ΔTm did it give?
A: 0.15 °C

Q: How did the ΔTm turn out when CN(CCOc1ccc(-c2ccc3c(c2)OCO3)cc1C(C)(C)C)CC(=O)O was run?
A: -0.21 °C

Q: Which ΔTm does the source give for Cc1ccc(NC2=CC(=O)c3sc(C)nc3C2=O)cc1 here?
A: -0.17 °C

Q: For CNCCC(Oc1ccccc1OC)c1ccccc1 (stereo not given), which ΔTm is on record?
A: -0.42 °C

target: Glycogen synthase kinase-3 beta (Homo sapiens) (UniProt P49841); conditions: Compound concentration 20.0 uM
Sequence (P49841 whole entry, looked up): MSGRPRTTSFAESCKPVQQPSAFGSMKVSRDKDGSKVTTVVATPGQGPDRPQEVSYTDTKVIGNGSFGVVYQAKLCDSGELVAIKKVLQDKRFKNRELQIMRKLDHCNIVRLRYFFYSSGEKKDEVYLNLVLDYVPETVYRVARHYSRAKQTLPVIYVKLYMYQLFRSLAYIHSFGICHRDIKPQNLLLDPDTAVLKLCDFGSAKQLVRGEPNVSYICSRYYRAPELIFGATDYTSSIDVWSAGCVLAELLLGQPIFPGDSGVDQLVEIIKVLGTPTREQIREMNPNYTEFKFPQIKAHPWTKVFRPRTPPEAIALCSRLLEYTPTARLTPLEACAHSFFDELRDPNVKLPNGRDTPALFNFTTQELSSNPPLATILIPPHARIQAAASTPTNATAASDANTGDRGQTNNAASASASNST

Q: For CCn1c(=O)c(C)cn(Cc2nnc(-c3ccc(F)c(OC)c3F)s2)c1=O, which ΔTm is on record?
A: 0 °C

Q: Which ΔTm does the source give for Cc1c(F)c(N)cc(C(=O)Nc2cc(-n3cc(C(=O)NCCCN4CCOCC4)nn3)ccc2N2CCN(C)CC2)c1Cl here?
A: -0.82 °C

Q: N[C@@H](CCCCNC(=O)OCc1ccc([N+](=O)[O-])cc1)C(=O)N1CCCC1 was tested. Which ΔTm did it give?
A: -0.58 °C

Q: How did the ΔTm turn out when O=C(C1CC1)N1CC[C@@H](Cc2n[nH]c(=O)n2-c2ccc(-c3ccc4occc4c3)cc2)C1 was run?
A: -0.54 °C and 0.29 °C

Q: CN(CCC(Oc1ccc(-c2ccccc2)cc1)c1ccc(F)cc1)CC(=O)O (stereo not given) was tested. Which ΔTm did it give?
A: -0.74 °C

Q: For O=C(Oc1cccc(F)c1OC(=O)c1cccc(O)c1)c1cccc(O)c1, which ΔTm is on record?
A: -0.64 °C

Q: N=C(N)SCc1ccc(CN2C(=O)C(=O)c3cc(C(F)(F)F)ccc32)cc1 was tested. Which ΔTm did it give?
A: -0.71 °C

Q: With Cc1ccnc(NS(=O)(=O)c2ccc(NC(=O)Nc3ccc(S(=O)(=O)Nc4nccc(C)n4)cc3)cc2)n1 as the compound, how does the ΔTm read?
A: -1.11 °C

Q: COCc1nc(C(F)(F)F)[nH]c1-c1cc(C(=O)N2CC(c3ccc(C#N)cc3)C2)c(C)cc1C was tested. Which ΔTm did it give?
A: -1.21 °C

Q: Which ΔTm does the source give for Cn1nc(C(C)(C)C)cc1C(=O)NC(Cc1cccc(Cl)c1)C(=O)NCC#N (stereo not given) here?
A: 0.23 °C

Q: With COc1cccc(OC)c1S(=O)(=O)Nc1noc2cc(Cn3cccn3)cc(OC)c12 as the compound, how does the ΔTm read?
A: -1.16 °C

Q: For CNC(=O)Cn1cc(-c2ccc3c(c2)[C@H](F)C[C@]32NC(=O)N(CC(=O)N(Cc3ccc(F)cc3)[C@@H](C)C(F)(F)F)C2=O)cn1, which ΔTm is on record?
A: 1.28 °C

Q: Which ΔTm does the source give for Cc1ccc([N+](=O)[O-])cc1S(=O)(=O)N(C)C here?
A: -0.61 °C

Q: Which ΔTm does the source give for Nc1ccc(-c2cccs2)cc1NC(=O)c1ccc(NC=O)cc1 here?
A: -0.36 °C

Q: Which ΔTm does the source give for CCCN(CCC)c1ccc(C=O)cc1Br here?
A: -0.05 °C

Q: For O=C(O)c1cccc(-c2ccc(-c3cn(C(=O)N4CCCCC4Cc4ccccc4)nn3)cc2)c1 (stereo not given), which ΔTm is on record?
A: -4.03 °C

Q: CC(=O)N[C@@H](CC(C)C)C(=O)N[C@@H](CCC(=O)O)C(=O)N[C@@H](Cc1cnc[nH]1)C(=O)N[C@H](C=O)CC(=O)O (Ac-LEHD-aldehyde) was tested. Which ΔTm did it give?
A: -0.79 °C

Q: For Cc1cc(N2C[C@@H](C)N[C@@H](C)C2)ncc1-c1ccc(-c2nc3c(ccn3C)c(=O)[nH]2)cc1, which ΔTm is on record?
A: 0.66 °C

Q: Which ΔTm does the source give for O=c1[nH]c(N2CCC3(CC2)CN(CCO)c2cc(F)cc(F)c23)nc2c1CCCC2 here?
A: -1.32 °C

Q: COc1cc2c(cc1-c1c(C)noc1C)[nH]c1nc(C)nc(-c3ccnc4ccccc34)c12 was tested. Which ΔTm did it give?
A: 0.97 °C

Q: With O=S(=O)(O)c1ccc2cc(/N=N/c3cc(S(=O)(=O)O)c4cccnc4c3O)ccc2c1 as the compound, how does the ΔTm read?
A: 1.3 °C

Q: For O=C(c1cc(Cc2n[nH]c(=O)c3ccccc23)ccc1F)N1CCN(C(=O)C2CC2)CC1, which ΔTm is on record?
A: -4.34 °C

Q: Which ΔTm does the source give for CS(=O)(=O)N1CCN(C(=O)c2cnc3ccc(F)cc3c2-c2ccc(C3(C#N)CC3)cc2)CC1 here?
A: 3.18 °C

Q: For CN1CCN2c3c(cccc31)[C@@H]1CN(CCCC(=O)c3ccc(F)cc3)CC[C@@H]12, which ΔTm is on record?
A: -0.53 °C

Q: With CC(=O)N[C@@H](C)C(=O)N[C@@H](CCC(=O)O)C(=O)N[C@H](C(=O)N[C@@H](C=O)CC(=O)O)C(C)C as the compound, how does the ΔTm read?
A: -0.69 °C

Q: Which ΔTm does the source give for O=C(COc1ccc(-c2oc3cc(O)c(C(=O)O)cc3c2C#Cc2cccc(Cl)c2)cc1)NC1CC1 here?
A: -0.41 °C

Q: How did the ΔTm turn out when Nc1ncnc2c1ncn2[C@@H]1O[C@H](C(=O)N2CCN(CC(=O)Nc3cccc4c3CNC4=O)CC2)[C@@H](O)[C@H]1O was run?
A: -0.59 °C

Q: With CCCCN(Cc1ccc(C(=O)NO)cc1)C(=O)Nc1ccccc1 as the compound, how does the ΔTm read?
A: -0.89 °C

Q: Which ΔTm does the source give for OC[C@H]1O[C@@H](c2ccc(F)c(Cc3cc4ccccc4s3)c2)[C@H](O)[C@@H](O)[C@@H]1O here?
A: -0.62 °C

Q: COc1cc(-c2cn(C)c(=O)c3cnccc23)cc(OC)c1CN(C)CC(=O)NCCOCCOCCNc1cccc2c1C(=O)N(C1CCC(=O)NC1=O)C2=O (stereo not given) was tested. Which ΔTm did it give?
A: 0.14 °C

Q: Which ΔTm does the source give for CCCC[C@@H](C=O)NC(=O)[C@H](CC(C)C)NC(=O)[C@H](CC(C)C)NC(C)=O (Ac-Leu-Leu-[Nle]-aldehyde) here?
A: -0.45 °C

Q: Which ΔTm does the source give for Cc1cc(C)c(CNC(=O)c2cc(-c3ccc(N4CCN(C)CC4)nc3)cc3c2c(C)cn3C(C)C)c(=O)[nH]1 here?
A: 0 °C

Q: Which ΔTm does the source give for C=CC(=O)Nc1cccc(-c2c[nH]cc2CN(C)CCN)c1 here?
A: -1.22 °C

Q: CC(=O)N[C@@H](Cc1ccc(O)cc1)C(=O)N[C@H](C(=O)N[C@@H](C)C(=O)N[C@@H](CC(=O)O)C(=O)COC(=O)c1c(C)cccc1C)C(C)C was tested. Which ΔTm did it give?
A: -0.23 °C

Q: With CC(=Cc1cc(C)ccc1C=C(C)C(=O)NC(=N)N)C(=O)N=C(N)N as the compound, how does the ΔTm read?
A: -0.1 °C

Q: Cc1cc(C(=O)N2CCN(C3CN(C(=O)c4ccc(-c5ccccc5)cc4)C3)CC2)no1 was tested. Which ΔTm did it give?
A: 0 °C

Q: With CCC[C@H]1CNCc2c1[nH]c(=O)c(C#N)c2N1CCC2(CC1)CC2 as the compound, how does the ΔTm read?
A: -0.31 °C

Q: For CN(CCOc1ccc(-c2ccc3c(c2)OCO3)cc1C(C)(C)C)CC(=O)O, which ΔTm is on record?
A: -0.2 °C

Q: With Cc1ccc(NC2=CC(=O)c3sc(C)nc3C2=O)cc1 as the compound, how does the ΔTm read?
A: -0.8 °C

Q: For CNCCC(Oc1ccccc1OC)c1ccccc1 (stereo not given), which ΔTm is on record?
A: -0.93 °C

From ChEMBL document CHEMBL5724796, “Tm Shift (DSF) assay results for EUbOPEN Chemogenomics Library” (2024)
